The sample as a whole holds a higher share of hits than the screen did.
VCAM1 pot: TNF alpha stimulated VCAM1 expression potentiation; HUVEC TNFa-stimulated VCAM-1 immunofluorescence, high-content imaging; scaled per plate to unstimulated/TNFa-only wells; activation, % at 2 µM; actives 0.19% (n = 93,000); AID 808;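 active = activation above the screen mean plus 3 SD, with well images confirming the hit on visual review, cut at about 28% in these data, passing the limit was not always enough; inconclusive = activation above that limit but images do not confirm it; inactive = activation not above that limit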;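 note: signal is the number of cytoplasmic VCAM-1 stained grains per positive cell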
VCAM1 pot confirm: potentiators of TNFa-induced VCAM1 expression, confirmation, imaging, HUVEC, triplicate retest. shares compounds with VCAM1 pot. 230 tested, under 10 active. AID 1034. activation, % at 2 µM. HUVEC TNFa-stimulated VCAM-1 immunofluorescence imaging;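 active = activation above 30% in triplicate retests at 2 µM, then confirmed by visual review of the well images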
Hits are given with their value; . = inactive; ? = inconclusive.

SMILES | VCAM1 pot | others
CC12CCC(C(=O)NCCN3CCCCC3)(CC1=O)C2(C)C (stereo unspecified) | .
Cc1cc(C)c(OCC(=O)Nc2cccc(O)c2)cc1C | .
CCOC(=O)CCc1c(C)c2ccc(OCc3ccc([N+](=O)[O-])cc3)cc2oc1=O | .
Cc1ccc(O)c(NC(=O)CCC2CCCCC2)c1 | .
O=C(CCc1ccccc1)Nc1ccc(N2CCOCC2)c(Cl)c1 | .
COC(=O)c1cccc(NC(=O)NC2CCCN2S(=O)(=O)c2ccc(Cl)cc2)c1 (stereo unspecified) | .
CC1(C)CC(=O)C=C(NCc2cccs2)C1 | .
COCCOC(=O)C1=C(C)OC(N)=C(C#N)C1c1ccc2c(c1)OCO2 (stereo unspecified) | ? | VCAM1 pot confirm=.
O=S(=O)(Nc1ccc(-n2cccc2)cc1)c1ccccc1 | .
Cc1ccc(NC(=O)N/C=C/c2ccccc2)cc1 | .
O=C(c1ccccc1)c1cc2ccccc2o1 | .
Cc1onc(-c2c(Cl)cccc2Cl)c1C(=O)N1CCc2ccccc21 | .
Nc1nc(NC(=O)c2cccs2)nn1-c1ccccc1 | .
NC(=O)c1oc2ccccc2c1NC(=O)CN1CCCCC1 | .
CC12CCC(C(=O)N(CSC(=S)N/N=C\c3ccccc3O)C1=O)C2(C)C (stereo unspecified) | .
CC(C)C(=O)Nc1nc2c(ncn2C2CC(O)C(CO)O2)c(=O)[nH]1 (stereo unspecified) | 30 | VCAM1 pot confirm=.
COc1cccc(C2=NOC(C(=O)Nc3ccccc3SC)C2)c1 (stereo unspecified) | .
CC1CCCN(CC(=O)Nc2ccc(S(=O)(=O)NC3CCCCC3)cc2)C1 (stereo unspecified) | .
CCSc1nnc(NC(=O)C2CC=CCC2C(=O)O)s1 (stereo unspecified) | .
C=CCNc1ncnc2c1[nH]c1ccc(Cl)cc12 | .
COC(=O)C(C)Sc1nnc(Cc2cc(=O)[nH]c(=O)[nH]2)n1-c1cccc(OC)c1 (stereo unspecified) | .
O=C(Nc1ccc(N2CCOCC2)c(Cl)c1)c1cccnc1 | 56 | VCAM1 pot confirm=.
O=C(CN1C(=O)CSC1=O)NC1CCCCC1 | 42 | VCAM1 pot confirm=.
Oc1ccccc1C1=Nc2ccccc2N=C(c2ccco2)C1 | .
Cc1cc(C)c(C)c(OCC(=O)NCC2CCCO2)c1 (stereo unspecified) | .
SMILES | VCAM1 pot | others
O=C(CN1CCC(n2nnc3ccccc32)CC1)Nc1ccc2c(c1)CCC2 | ? | VCAM1 pot confirm=.
c1ccc(-n2ncc3c(NCc4ccco4)ncnc32)cc1 | .
O=c1[nH]c(CN2CCCCC2)nc2ccccc12 | .
CC(=O)c1ccc(NS(=O)(=O)c2cccc(C)c2)cc1 | 72 | VCAM1 pot confirm=.
COc1ccccc1OCC(=O)Nc1ccc(C(N)=O)cc1 | 51 | VCAM1 pot confirm=.
CCOC(=O)C1=C(c2ccccc2)OC(N)=C(C#N)C1c1ccco1 (stereo unspecified) | .
CCCOc1ccccc1C1NC(=O)NC(C)=C1C(=O)OCc1ccccc1 (stereo unspecified) | .
COc1ccccc1C(=O)NC(CCSC)C(=O)NCC(c1ccco1)N(C)C (stereo unspecified) | .
CC1=C(C(=O)Nc2cc(C)ccc2C)C(c2cccs2)NC(=S)N1 (stereo unspecified) | 52 | VCAM1 pot confirm=.
O=C(CN1CCCCCC1)Nc1ccc(Br)cc1 | 34 | VCAM1 pot confirm=.
CCOC(=O)C(O)(CC(=O)Nc1ccc(Cl)cc1Cl)C(F)(F)F (stereo unspecified) | .
Cn1cc(C(=O)c2ccc(Cl)cc2Cl)cc1C(=O)N/N=C(\N)COc1ccc(Cl)cc1Cl | .
COc1ccc(Cl)c(NC(=O)Nc2c(C)n(-c3ccccc3)c(=O)n2C)c1 | .
CC(=O)N1CCN(c2ccc(NC(=O)c3ccc(C(C)(C)C)cc3)cc2)CC1 | .
COc1cc(/C=N/O)cc(Br)c1OCc1ccc(Cl)cc1 | .
Cc1cc(C)cc(NC(=O)CN2CCc3ccccc3C2)c1 | .
CCOC(=O)c1ccc(NC(=O)C(C)N2C(=O)c3ccccc3C2=O)cc1 (stereo unspecified) | .
O=C(COC(=O)C1=COCCO1)Nc1ccccc1Oc1ccccc1 | .
COc1ccc(-c2nc(C#N)c(NCCCN(C)C)o2)cc1OC | .
CCOC(=O)c1cccc(NC(=O)CN2C(=O)C3C4C=CC(C4)C3C2=O)c1 (stereo unspecified) | .
O=c1cc(-c2ccccc2)nc2nc(CCc3ccccc3)[nH]n12 | 48 | VCAM1 pot confirm=.
CCOC(=O)Nc1ccc2c(c1)OCO2 | .
O=C(CN1CCN(CC(=O)Nc2ccccc2Cl)CC1)Nc1ccc2c(c1)OCCO2 | .
COc1ccc(C(=O)NCc2nnc(SCC(=O)N3CCC(C)CC3)o2)cc1OC | .
CCN1CCN(Cc2ccc(OCc3ccccc3)cc2)CC1 | .
SMILES | VCAM1 pot | others
O=C(Nc1ccc(N2CCCC2)c(Cl)c1)c1cccnc1 | .
COc1cc(C(=O)COC(=O)CNC(=O)C2CCCCC2)cc(OC)c1OC | .
Nc1nc2c(c3c1c(=O)oc1ccccc13)CCCCC2 | .
Cc1ccc(S(=O)(=O)N2CCCC(C(=O)Nc3ccc(NC(=O)c4ccccn4)cc3)C2)cc1 (stereo unspecified) | .
COC(=O)c1ccc(Oc2nc(N(C)C)nc(N3CCOCC3)n2)cc1 | .
COC(=O)Nc1c(C)nn(Cc2ccccc2C)c1C | .
COc1ccc(S(=O)(=O)N2CC(C(=O)O)Oc3ccc(CC(=O)O)cc32)cc1 (stereo unspecified) | .
Cc1ccc(C)c(S(=O)(=O)Nc2ccc3sc(C)nc3c2)c1 | .
COc1ccccc1/C=C/C1(C(=O)NC2CCCC2)CC(=O)N1c1ccc(F)cc1 (stereo unspecified) | .
Cc1nnc(NC(=O)CSc2nc3c(c(=O)n2C)SC(C)C3)s1 (stereo unspecified) | .
Oc1ccc(-c2cccc(-c3ccc(O)cc3)n2)cc1 | .
N#Cc1c(NC(=O)CSc2nnnn2C2CCCC2)sc2c1CCCC2 | .
O=C(c1ccccc1)c1cc[n+]([O-])cc1 | 62 | VCAM1 pot confirm=.
Cn1c(=O)cc(OCC(=O)NC2CCCCC2)c2ccccc21 | .
COc1cccc(-c2nc(CS(=O)(=O)CC(=O)NC3CCCc4ccccc43)c(C)o2)c1 (stereo unspecified) | .
Cc1ccc(NC(=O)CCN2C(=O)CSC2=O)cc1 | .
CCCNC(=O)NC(C)C12CC3CC(CC(C3)C1)C2 (stereo unspecified) | .
O=C(CSc1nnc(CNc2ccc(F)cc2)n1Cc1ccco1)NC1CC1 | .
COc1cccc(CNC(=O)C2CCCN(c3nn4c(=O)cc(C)nc4s3)C2)c1OC (stereo unspecified) | .
CCCc1ccc(-c2cc(NC(=O)CSc3n[nH]c(N)n3)n(-c3ccccc3)n2)cc1 | .
CN(C)c1oc(-c2ccccc2Cl)nc1C#N | 41 | VCAM1 pot confirm=.
CN(C)C(CNc1nnnn1-c1ccccc1)c1ccco1 (stereo unspecified) | ? | VCAM1 pot confirm=.
Cc1cccc(NS(=O)(=O)c2ccc(C)c(C(=O)OCC(=O)Nc3cc(C)on3)c2)c1 | .
Cc1ccnc(SCCn2c(N3CCN(Cc4ccccc4)CC3)nc3c2c(=O)[nH]c(=O)n3C)n1 | .
CCOC(=O)c1ccc(NC(=O)COc2cc(=O)n(CC)c3ccccc23)cc1 | .
CCOC(=O)N1CCN(C(=O)CN(c2ccc(OC)cc2)S(C)(=O)=O)CC1 | .
CCN1CCN(CC(=O)Nc2ccc3c(c2)OCO3)C(=O)C1=O | .
Nc1cc(-c2ccccc2)nn1Cc1ccc(Cl)cc1 | .
